Measurements reported in PubChem BioAssay AID2098 (Broad Institute, 2009).
In all, about 300,000 compounds went through this assay and about 2,300 (0.77%) were called active. Only a selection was taken, and actives are over-represented in it overall. Unmarked numbers belong to inactive results.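 The calls were made as follows: active = more than half of replicate wells show activity change below -50%, luminescence cut by over half; inconclusive = some wells, but at most half, below -50%; inactive = no replicate well below -50%.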

assay: blocking HSF1-driven luciferase expression – cell-based, NIH3T3, luminescence, primary screen (AID 2098); conditions: NIH3T3-HGL HSE-luciferase, MG132-induced, luminescence 8 h; active compounds read low; screened at 7.5 µM (by protocol);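 also: luciferase reports HSF-1 transcriptional activity via heat shock element; 0% = median of DMSO wells and -100% = zero luminescence signal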

SMILES | activity change, negative = inhibition
COc1ccccc1C(c1nnnn1CC1CCCO1)N1CCN(c2ccccc2)CC1 (stereo not drawn) | -0.551%
CN(CC(=O)Nc1ccccc1Cl)C(=O)COc1cccc2c1OC(C)(C)C2 | 4.06%
COc1ccccc1C(=O)OCC(=O)NCCNC(=O)COC(=O)c1ccccc1OC | -54.9% (active)
O=C1CCCCC1Sc1ccc(Cl)cc1[N+](=O)[O-] (stereo not drawn) | 3.95%
CC(=O)O[C@H]1CC[C@@]2(C)[C@@H](CC[C@@H]3[C@@H]2CC[C@]2(C)[C@@H](C(C)(C)O)C[C@@H]32)C1 | -1.58%
Cc1cc(Cl)ccc1NC(=S)N1CCC(C(N)=O)(N2CCCCC2)CC1 | 1.76%
CC1CCN(CC(O)COc2ccc(C(=O)c3ccccc3)cc2)CC1 (stereo not drawn) | -15%
CCCN(CCc1ccccc1)C1CCc2c(O)cccc2C1 (stereo not drawn) | 7.71%
C=CCSc1nnc2c(n1)-c1cccc3cccc-2c13 | 3.46%
CN1CCN(S(=O)(=O)c2ccc(Nc3ccc(F)cc3)nc2)CC1 | -3.3%
CC(=O)N/C(=C\c1ccccc1)C(=O)OC(C)C(=O)N(C)c1ccccc1 (stereo not drawn) | 1.34%
CN1C/C(=C/c2cccs2)C(=O)/C(=C\c2cccs2)C1 | 19.3%
O=c1oc2ccccc2cc1-c1cn(-c2ccccc2)c(=S)[nH]1 | -88.1% (active)
COc1cccc(CNC(=O)CCCC(=O)Nc2cccc([N+](=O)[O-])c2)c1 | -0.854%
CCn1ccnc1CN(C)C(=O)c1cc(COc2ccc(Cl)cc2OC)on1 | -51.9% (active)
COC(=O)c1c(-c2ccsc2)oc2ccc(-c3cc(OC)c(OC)c(OC)c3)cc12 | 0.511%
COc1ccccc1C(=O)NNC(=O)CCN1C(=O)/C(=C\c2ccccc2)SC1=S | 3.5%
COc1cc(/C=N/NC(=O)c2cc(C)n(-c3ccc(F)cc3)c2C)cc(OC)c1O | -15.3%
COc1ccc(C)cc1NC(=O)CSc1nnc2ccc(-c3ccccn3)nn12 | -4.51%
CCOc1ccc(C2=CC(c3ccccc3)n3ncnc3N2)cc1 (stereo not drawn) | -4.36%
COCCN(C(=O)COC(=O)Cc1cccc(OC)c1)c1c(N)n(Cc2ccccc2)c(=O)[nH]c1=O | -2.09%
CSc1nsc(NC(=O)Nc2ccccc2)n1 | 4.05%
CC(=O)c1c(C)[nH]c(C(=O)COC(=O)CCOc2ccc(C)cc2)c1C | 5.07%
O=C(COc1ccccc1Cl)Nc1ccccc1C(=O)NC1CC1 | 6.98%
CCOC(=O)N1CCN(C(=O)CSc2nc(=O)n3cccc(C)c3n2)CC1 | -2.47%
O=C(Nc1ccc(F)c(Cl)c1)C1CCN(S(=O)(=O)c2cccnc2)CC1 | -56.8% (active)
O=C(Nc1ccccc1Cl)/C(Cl)=C(\Cl)S(=O)c1ccccc1 (stereo not drawn) | -63.2% (active)
COc1cccc(NC(=O)CC2C(=O)NCCN2C(=S)Nc2ccc(F)cc2)c1 (stereo not drawn) | 3.49%
